Here are results for 17 compounds from article PMC5540273 (PLoS ONE, 2017).

Details in all cases: concentration: 1 μM, replicates: in singlicate; n = 1
The subject of experiment [1] is PAK2.
Experiment [2] deals with PAK3.
Experiment [3] relates to PAK4.
The test system of experiment [4] is PAK6.
Experiment [5] has as its system PAK7.
In experiment [6] the test system is T1, PCTK1.
T1 construct: gene CDK16

Experiment [7] deals with T2, PCTK2.
T2 construct: gene CDK17

Experiment [8] deals with T3, PCTK3.
T3 construct: gene CDK18

Experiment [9] deals with PDGFRA.
Experiment [10] deals with PDGFRB.
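Further: KINOMEscan kinase panel screen.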

Regarding `Cc1c(Cn2c(C)nn3c(=O)cc(N4CCO[C@H](C)C4)nc23)cccc1C(F)(F)F` [GSK2373690], the “%Inh” value in [1] was 3%; in [2], 7%; in experiment [3] it was 0%; in experiment [4], 0%; in experiment [5], 0%; in experiment [6], 0%. Further, the “%Inh” value in experiment [7] is recorded as 0%; in experiment [8] it was 26%; in experiment [9] it was 0%; in experiment [10] it was 14%.

For `CCCC(=O)Nc1n[nH]c2ncc(-c3cccc4ccccc34)cc12` [SB-642057], the “%Inh” value in experiment [1] was determined as 5%; in experiment [2], 0%; in experiment [3], 0%; in [4], 0%; in [5], 0%; in experiment [6], 27%. Besides, the “%Inh” value amounted to 35% in [7], 34% in [8], 0% in experiment [9] and 12% in experiment [10].

As for `CCC(=O)c1c(-c2ccccc2)c2cc(Cl)ccc2c(=O)n1Cc1cc(C(=O)NC2CC2)n(C)n1`, the “%Inh” value in experiment [1] came out at 16%; in experiment [2], 11%; in experiment [3] it was 0%; in experiment [4] it was 4%; in experiment [5], 0%; in [6] it was 1%. The “%Inh” value in experiment [7] was found to be 6%; in [8], 0%; in experiment [9] it was 15%; in experiment [10], 77%.

Take `Nc1ncnc2c1ncn2-c1ccc(Cl)cc1` [AH2635]: the “%Inh” value in [1] amounted to 0%; in experiment [2], 7%; in experiment [3] it was 0%; in [4], 0%; in experiment [5] it was 6%; in experiment [6], 0%. In addition, the “%Inh” value in [7] is recorded as 0%; in experiment [8] it was 0%; in experiment [9], 38%; in experiment [10] it was 86%.

For `CCC(=O)c1c(-c2ccccc2)c2cc(Cl)ccc2c(=O)n1Cc1ccc(C(=O)O)cc1`, the “%Inh” value in experiment [1], in experiment [2], in experiment [3], in [4], in experiment [5] and in experiment [6] was 0% each time. Besides, the “%Inh” value in experiment [7] is 0%; in experiment [8], 0%; in [9] it was 19%; in experiment [10] it was 58%.

On to `CCn1c(-c2ccoc2)nc2cnccc21` [SB-733887], for which the “%Inh” value in experiment [1] was 19%; in experiment [2], 0%; in experiment [3], 0%; in [4] it was 0%; in [5], 0%; in experiment [6], 9%. Moreover, the “%Inh” value in [7] stood at 0%; in experiment [8], 1%; in experiment [9] it was 63%; in experiment [10], 9%.

Take `O=C(Nc1ccc2c(c1)OCO2)NC1CCN(c2ccnc(NCc3ccc(F)cc3)n2)CC1` [GSK1379859]: the “%Inh” value is on record as 0% in experiment [1]; 14% in experiment [2]; 0% in experiment [3]; 0% in [4]; 0% in [5]; 0% in experiment [6]. Moreover, the “%Inh” value came out at 0% in experiment [7], 0% in experiment [8], 0% in experiment [9] and 12% in experiment [10].

Turning to `COc1cc(Nc2nccc(N3CCC(NC(=O)C4COc5ccccc5O4)C3)n2)cc(OC)c1OC` (centres unmarked) [GSK1379761], the “%Inh” value was 0% in experiment [1]; 10% in experiment [2]; 0% in experiment [3]; 0% in experiment [4]; 3% in experiment [5]; 4% in experiment [6]. The “%Inh” value in experiment [7] amounted to 0%; in experiment [8], 10%; in experiment [9], 1%; in experiment [10], 45%.

Take `COc1cc2ncn(-c3cc(OCc4ccc(S(C)(=O)=O)cc4)c(C(N)=O)s3)c2cc1OC` [GW869979]: the “%Inh” value in experiment [1] is given as 0%; in experiment [2], 0%; in experiment [3], 0%; in experiment [4], 0%; in experiment [5] it was 0%; in [6] it was 19%. For the same compound, the “%Inh” value in [7] came to 0%; in [8] it was 26%; in experiment [9] it was 30%; in [10] it was 11%.

`O=C(NCCNc1ccnc(Nc2ccc(F)cc2)n1)Nc1ccc2c(c1)OCO2` [GSK1379882]: the “%Inh” value in experiment [1] is reported as 0%; in [2], 0%; in experiment [3], 0%; in [4], 12%; in experiment [5], 7%; in [6], 14%. Further, the “%Inh” value in experiment [7] is 0%; in [8] it was 0%; in [9], 6%; in experiment [10], 53%.

Consider `CCc1ccc(-c2ccc3c(c2)-c2nn(C)cc2S(=O)(=O)N3C)cc1`, for which the “%Inh” value is on record as 11% in [1]; 0% in experiment [2]; 0% in experiment [3]; 9% in experiment [4]; 0% in [5]; 0% in [6]. In addition, the “%Inh” value in experiment [7], in [8], in experiment [9] and in [10] was 0% each time.

`Nc1nc(N)c2nc(-c3ccccc3)[nH]c2n1` [SKF-12778]: the “%Inh” value in experiment [1] is recorded as 0%; in experiment [2], 0%; in experiment [3], 13%; in experiment [4] it was 0%; in experiment [5], 5%; in experiment [6] it was 5%. For the same compound, the “%Inh” value in [7] is given as 0%; in [8], 0%; in experiment [9], 0%; in experiment [10], 14%.

`COc1cc2nccc(Nc3ccc(OCc4ccc(NC(C)=O)cc4)cc3)c2cc1OC.Cl` [GW440135]: the “%Inh” value was 0% in experiment [1]; 0% in [2]; 9% in experiment [3]; 0% in [4]; 0% in [5]; 9% in experiment [6]. Further, the “%Inh” value is recorded as 0% in experiment [7], 0% in experiment [8], 93.1% in experiment [9] and 99.6% in [10].

For the compound `CCn1c(-c2nonc2N)nc2ccccc21` [SB-693162/GW549034], the “%Inh” value in experiment [1] is 27%; in [2] it was 0%; in [3] it was 0%; in experiment [4] it was 11%; in experiment [5], 11%; in experiment [6], 4%. Further, the “%Inh” value in [7] is given as 0%; in experiment [8], 16%; in experiment [9], 41%; in experiment [10], 0%.

As to `Fc1cccc(CSc2nnc(-c3ccc4c(c3)CCO4)o2)c1`, the “%Inh” value is 62% in experiment [1]; 19% in experiment [2]; 23% in experiment [3]; 35% in experiment [4]; 5% in [5]; 18% in experiment [6]. The “%Inh” value was 1% in experiment [7], 0% in experiment [8], 26% in experiment [9] and 0% in experiment [10].

For the compound `Cc1nnc(-c2ccc3ncn(-c4ccc(S(C)=O)cc4)c3c2)o1` (centres unmarked), the “%Inh” value was found to be 14% in experiment [1]; 0% in experiment [2]; 2% in experiment [3]; 4% in [4]; 2% in experiment [5]; 0% in experiment [6]. The “%Inh” value in experiment [7] came out at 0%; in [8], 14%; in experiment [9], 17%; in experiment [10], 30%.

With `O=C(Nc1n[nH]c2cc(-c3ccccc3F)ccc12)C1CC1` [SB-733371], the “%Inh” value amounted to 0% in [1]; 0% in experiment [2]; 0% in experiment [3]; 0% in experiment [4]; 9% in experiment [5]; 0% in experiment [6]. The “%Inh” value in experiment [7] was determined as 9%; in experiment [8] it was 0%; in experiment [9], 16%; in [10] it was 46%.
